Test results reported in PubChem BioAssay (Tox21).
Where “and” joins values, the source holds several entries; their conditions need not be identical. Equal values may be shown once. Inconclusive results are not listed. Where a structure was tested more than once in an assay, its records may differ in their call. Calls of active or inactive are those of the source. Unless noted, calls come from the whole dose curve.

Tests used:
[1] = Nuclear factor erythroid 2-related factor 2/antioxidant responsive element (Nrf2/ARE) small molecule agonists: qHTS cell viability counter screen in human keratinocytes (AID 1919968; active = well fitted cell-killing curve with a large enough effect in the repeat runs; note: nearly all actives have a fitted effect of over 55% in size; note: potency is the fitted concentration of half-maximal effect)
Method in brief: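 KeratinoSens HaCaT cells, 1,500/well, preincubated 5 h, then exposed to compounds in DMSO for 23 h at 37 C/5% CO2. Viability read as CellTiter-Fluor fluorescence after 1 h, in the same wells as the ARE-luciferase read.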

[2] = Nuclear factor erythroid 2-related factor 2/antioxidant responsive element (Nrf2/ARE) small molecule agonists: luciferase reporter gene qHTS assay in human keratinocytes (AID 1919969); note: nearly all actives have a fitted effect of over 35% in size; note: potency is the fitted concentration of half-maximal effect
[3] = biological target: Gonadotropin-releasing hormone receptor (Homo sapiens) (UniProt P30968); assay: Human gonadotropin-releasing hormone receptor (GnRHR) small molecule agonists, calcium flux assay in GnRHR-HEK293 cells (AID 1920063); note: nearly all actives have a fitted effect of over 35% in size
Method in brief: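 HEK293 cells stably expressing human GnRHR were dye-loaded for 1 h at 37 C. Compound was added in agonist mode and fluorescence (Ex/Em 480/540) recorded kinetically for 3 min. Fifteen concentrations, triplicates.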

[4] = p53 small molecule agonists, cell-based qHTS assay with human liver microsomes (AID 1963577);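 note: p53 response element beta-lactamase reporter cells with liver microsomes plus NADPH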
Method in brief: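 Metabolically competent format: test substances, human liver microsomes and NADPH (both 0.5 mg/mL final) incubated with p53RE-bla cells 16 h at 37 C. Beta-lactamase reporter signal then quantified by fluorescence.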

[5] = p53 small molecule agonists, cell-based qHTS assay with rat liver microsomes (AID 1963578)
Method in brief: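 Each plate received p53RE-bla cells, then compound, then rat liver microsomes and NADPH (both 0.5 mg/mL final). Plates were held 16 h at 37 C, and beta-lactamase activity was detected with LiveBLAzer over 2 h.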

[6] = p53 small molecule agonists, cell-based qHTS assay with human liver microsomes: qHTS cell viability counter screen (AID 1963579); note: nearly all actives have a fitted effect of over 45% in size; note: potency is the fitted concentration of half-maximal effect
Method in brief: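 Tox21 library compounds, delivered from DMSO stocks, were tested on p53RE-bla cells together with 0.5 mg/mL human liver microsomes and 0.5 mg/mL NADPH (final) over 16 h at 37 C; CellTiter-Glo luminescence served as the cytotoxicity measure.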

[7] = p53 small molecule agonists, cell-based qHTS assay: qHTS cell viability counter screen (AID 1963581); note: nearly all actives have a fitted effect of over 45% in size; note: potency is the fitted concentration of half-maximal effect
Method in brief: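 p53RE-bla HCT-116 cells, compounds added 5 h after plating and incubated 16 h at 37 C. Cytotoxicity measured in the same wells as intracellular ATP by CellTiter-Glo luminescence after 30 min at room temperature.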

[8] = p53 small molecule agonists, cell-based qHTS assay (AID 1963582; active = well fitted activation curve with a large enough effect in the signal ratio in the repeat runs, not every such curve was filed as active; the % refers to the signal ratio)
Method in brief: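 p53RE-bla reporter cells, compounds added in DMSO after 5 h plating, incubated 16 h at 37 C. Beta-lactamase read via 2 h room-temperature LiveBLAzer B/G FRET substrate, fluorescence intensity.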

[9] = biological target: 5-hydroxytryptamine receptor 2A (Homo sapiens) (UniProt P28223); assay: 5-hydroxytryptamine receptor 2A (HTR2A) small molecule antagonists, cell-based qHTS assay (AID 1963586); note: nearly all actives have a fitted effect of over 45% in size; note: potency is the fitted concentration of half-maximal effect
Method in brief: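 Antagonist-mode intracellular calcium assay: DOI (4 nM) added after 5 min compound pre-incubation at room temperature to dye-loaded HTR2A-CHO cells. Fluorescence followed for 3 min, sampled every second.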

[10] = biological target: 5-hydroxytryptamine receptor 2A (Homo sapiens) (UniProt P28223); assay: 5-hydroxytryptamine receptor 2A (HTR2A) small molecule agonists, cell-based qHTS assay (AID 1963587); note: nearly all actives have a fitted effect of over 30% in size; note: potency is the fitted concentration of half-maximal effect
Method in brief: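 HTR2A-CHO cells, plated 18 h at 37 C/5% CO2, dye-loaded 1 h at 37 C; compounds in DMSO added by pin tool (agonist mode). Intracellular calcium flux read as kinetic fluorescence on FDSS over 2 min at 1 s intervals.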

[11] = biological target: Muscarinic acetylcholine receptor M1 (Homo sapiens) (UniProt P11229); assay: Cholinergic receptor muscarinic 1 (CHRM1) small molecule agonists, cell-based qHTS assay (AID 1963589); note: nearly all actives have a fitted effect of over 35% in size
Method in brief: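 CHO cells stably expressing human CHRM1 were loaded with calcium dye for 1 h at 37 C, then compound was added in agonist mode. Intracellular calcium fluorescence was followed kinetically at 1 s intervals. Fifteen concentrations were tested in three independent runs.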

[12] = cAMP Responsive Elements (CRE) small molecule agonists, cell-based qHTS assay (AID 1963590)
Method in brief: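 CRE-bla HEK 293T cells, 2,000/well in DMEM with 10% dialyzed FBS and 25 mM HEPES, pre-incubated 18 h at 37 C, then exposed to compound 3 h at 37 C. Beta-lactamase reporter read with LiveBLAzer B/G FRET substrate after 2 h at room temperature.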

[13] = cAMP Responsive Elements (CRE) small molecule antagonists, cell-based qHTS assay (AID 1963591; active = well fitted inhibition curve with a large enough effect in the signal ratio in the repeat runs, not every such curve was filed as active; the % refers to the signal ratio)
Method in brief: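 CRE-bla HEK293T cells plated 18 h, then given compound plus NKH477 at 0.25 uM final for 3 h at 37C. Beta-lactamase reporter read with LiveBLAzer B/G FRET substrate after 2 h at room temperature.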

[14] = biological target: Beta-2 adrenergic receptor (Homo sapiens) (UniProt P07550); assay: Adrenergic beta2 receptor (ADRB2) small molecule antagonists, cell-based qHTS assay (AID 1963592); note: nearly all actives have a fitted effect of over 50% in size; note: potency is the fitted concentration of half-maximal effect
Method in brief: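 Cells (CHO, stable ADRB2 overexpression) incubated 18-20hr at 37C; compounds added from DMSO; agonist mix (1nM isoproterenol, 100uM IBMX, 25uM Ro-20-1724) added; 0.5hr RT; d2-cAMP and anti-cAMP-cryptate added; 1hr RT; 665/615 nm read.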

[15] = biological target: D(2) dopamine receptor (Homo sapiens) (UniProt P14416); assay: Dopamine D2 receptor (DRD2) small molecule agonists, cell-based qHTS assay (AID 1963594); note: nearly all actives have a fitted effect of over 35% in size
Method in brief: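 HEK293 cells stably expressing DRD2 were cultured 24 h at 37 C, then given Ro20-1724 (0.1 mM final) and compounds for 10 min at room temperature. NKH477 (200nM) was then added for 30 min. cAMP was read by HTRF.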

[16] = p53 small molecule agonists, cell-based qHTS assay with rat liver microsomes: qHTS cell viability counter screen (AID 1963580); note: nearly all actives have a fitted effect of over 45% in size; note: potency is the fitted concentration of half-maximal effect
Method in brief: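 In HCT-116 cells carrying a p53 response element-bla reporter, compounds were metabolically activated in situ by rat liver microsomes with NADPH over 16 h. Cell ATP content then served as the cytotoxicity measure.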

[17] = biological target: Beta-2 adrenergic receptor (Homo sapiens) (UniProt P07550); assay: Adrenergic beta2 receptor (ADRB2) small molecule agonists, cell-based qHTS assay (AID 1963593);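 note: CHO cells stably overexpressing human ADRB2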
Method in brief: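 CHO cells stably over-expressing ADRB2 were plated overnight at 37C, then dosed with compounds plus a stimulation mix containing 100uM IBMX and 25uM Ro-20-1724 for 0.5hr at room temperature. cAMP was measured by HTRF competition, 1hr.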

[18] = biological target: D(2) dopamine receptor (Homo sapiens) (UniProt P14416); assay: Dopamine D2 receptor (DRD2) small molecule antagonists, cell-based qHTS assay (AID 1963595; active = well fitted inhibition curve with a large enough effect in the signal ratio in the repeat runs, with a control signal flat; the % refers to the signal ratio)
Method in brief: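 Stable D2 receptor HEK293 line, 24 h after seeding. Compound preincubated 10 min, then quinpirole (12 nM) with forskolin analogue NKH477 (200 nM), 30 min, room temperature. Detection by time-resolved FRET of cAMP.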

[19] = biological target: Muscarinic acetylcholine receptor M1 (Homo sapiens) (UniProt P11229); assay: Cholinergic receptor muscarinic 1 (CHRM1) small molecule antagonists, cell-based qHTS assay (AID 1963588); note: nearly all actives have a fitted effect of over 40% in size
Method in brief: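 CHRM1-CHO calcium-flux assay, antagonist mode. Cells were seeded 18 h, dye-loaded 1 h at 37 C and given compound for 5 min at RT, then acetylcholine was added at 50nM. FDSS fluorescence was read 3 min; 15 concentrations, three runs.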

[20] = G protein-coupled receptor (GPCR) small molecule agonists, calcium flux assay: HEK293 wild type cell line counter screen (AID 1920065)
Method in brief: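 Wild-type HEK293 cells plated 18 h, loaded with calcium dye 1 h at 37 C, then compounds added in agonist mode (ATP as positive control). Kinetic fluorescence Ex/Em 480/540 recorded 3 min at 1 sec intervals; 15 concentrations, triplicate.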

Measured: Potency

Chain of Beta-2 adrenergic receptor (Homo sapiens) (P07550 whole entry, looked up): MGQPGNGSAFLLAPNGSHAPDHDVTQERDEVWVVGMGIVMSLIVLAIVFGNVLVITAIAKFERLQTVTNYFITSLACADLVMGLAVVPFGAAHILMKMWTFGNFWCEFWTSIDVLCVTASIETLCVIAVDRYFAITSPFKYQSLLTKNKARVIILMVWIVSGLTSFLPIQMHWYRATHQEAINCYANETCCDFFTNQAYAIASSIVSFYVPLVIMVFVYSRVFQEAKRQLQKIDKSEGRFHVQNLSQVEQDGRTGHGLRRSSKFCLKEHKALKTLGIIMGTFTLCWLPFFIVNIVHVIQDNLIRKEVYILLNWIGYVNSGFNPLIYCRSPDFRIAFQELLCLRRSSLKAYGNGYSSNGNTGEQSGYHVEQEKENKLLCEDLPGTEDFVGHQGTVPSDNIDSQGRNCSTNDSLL
Chain of Muscarinic acetylcholine receptor M1 (Homo sapiens) (P11229 whole entry, looked up): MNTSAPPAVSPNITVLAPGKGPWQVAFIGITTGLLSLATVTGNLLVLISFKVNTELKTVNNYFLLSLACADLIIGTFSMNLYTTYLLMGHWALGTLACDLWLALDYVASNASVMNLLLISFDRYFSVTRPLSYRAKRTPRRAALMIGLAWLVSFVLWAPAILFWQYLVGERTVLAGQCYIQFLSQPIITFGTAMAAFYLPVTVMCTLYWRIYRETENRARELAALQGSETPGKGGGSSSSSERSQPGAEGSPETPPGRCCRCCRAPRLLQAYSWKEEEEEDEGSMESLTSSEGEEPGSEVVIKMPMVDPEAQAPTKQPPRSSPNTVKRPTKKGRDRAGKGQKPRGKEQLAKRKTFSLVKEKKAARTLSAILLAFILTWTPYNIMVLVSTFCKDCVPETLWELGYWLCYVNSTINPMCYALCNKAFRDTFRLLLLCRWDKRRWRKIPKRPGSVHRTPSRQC
Chain of D(2) dopamine receptor (Homo sapiens) (P14416 whole entry, looked up): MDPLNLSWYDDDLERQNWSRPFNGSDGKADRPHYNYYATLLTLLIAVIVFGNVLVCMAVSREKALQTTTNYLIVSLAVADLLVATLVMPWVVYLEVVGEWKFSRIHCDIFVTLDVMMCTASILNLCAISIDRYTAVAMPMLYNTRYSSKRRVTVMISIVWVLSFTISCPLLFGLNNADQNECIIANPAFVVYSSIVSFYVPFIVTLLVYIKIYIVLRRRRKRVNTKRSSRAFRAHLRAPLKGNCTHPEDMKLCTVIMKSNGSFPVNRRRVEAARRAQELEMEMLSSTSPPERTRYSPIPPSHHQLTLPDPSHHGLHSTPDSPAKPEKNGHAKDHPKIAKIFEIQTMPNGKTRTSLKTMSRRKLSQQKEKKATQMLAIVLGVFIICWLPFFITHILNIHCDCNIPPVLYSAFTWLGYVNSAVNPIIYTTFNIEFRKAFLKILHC
Chain of Gonadotropin-releasing hormone receptor (Homo sapiens) (P30968 whole entry, looked up): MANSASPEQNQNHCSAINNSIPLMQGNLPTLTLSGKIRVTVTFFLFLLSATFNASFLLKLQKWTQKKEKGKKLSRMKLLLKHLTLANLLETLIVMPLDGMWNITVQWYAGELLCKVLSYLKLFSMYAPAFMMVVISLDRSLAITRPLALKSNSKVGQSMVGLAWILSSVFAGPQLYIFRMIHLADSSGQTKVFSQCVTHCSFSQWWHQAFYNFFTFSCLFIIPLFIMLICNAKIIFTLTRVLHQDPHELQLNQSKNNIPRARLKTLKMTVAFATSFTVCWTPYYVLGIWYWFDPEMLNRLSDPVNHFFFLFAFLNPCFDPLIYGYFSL
Chain of 5-hydroxytryptamine receptor 2A (Homo sapiens) (P28223 whole entry, looked up): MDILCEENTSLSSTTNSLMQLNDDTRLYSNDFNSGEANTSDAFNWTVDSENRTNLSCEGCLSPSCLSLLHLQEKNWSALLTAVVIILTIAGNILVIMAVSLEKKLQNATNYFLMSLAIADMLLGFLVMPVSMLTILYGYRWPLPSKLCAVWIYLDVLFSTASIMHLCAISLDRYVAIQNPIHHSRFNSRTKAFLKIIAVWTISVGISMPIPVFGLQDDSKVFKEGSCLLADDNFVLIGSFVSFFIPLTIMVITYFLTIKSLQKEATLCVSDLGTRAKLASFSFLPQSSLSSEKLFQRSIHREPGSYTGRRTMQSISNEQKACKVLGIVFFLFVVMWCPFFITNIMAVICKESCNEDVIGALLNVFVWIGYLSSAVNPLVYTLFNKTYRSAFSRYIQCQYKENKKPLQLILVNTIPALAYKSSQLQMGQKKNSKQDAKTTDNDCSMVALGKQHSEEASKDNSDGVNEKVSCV

O=C(OCCOCCOC(=O)c1ccccc1)c1ccccc1
inactive and 7.5 nM (active): [9]
not listed: [16] | [17] | [18] | [19] | [20]
inactive: all other assays above

CC(O)(P(=O)(O)O)P(=O)(O)O
not listed: [4] | [5] | [8] | [9] | [10] | [11] | [19] | [20]
inactive: all other assays above

O=c1[nH]nnc2ccccc12
not listed: [16] | [17] | [20]
inactive: all other assays above

CC1=C(C)S(=O)(=O)CCS1(=O)=O
active: [2] 6.73 µM and 8.63 µM
inactive and 13.7 µM (active): [14]
not listed: [9] | [12] | [16] | [17] | [20]
inactive: all other assays above

CCOC(=O)CC(=O)OCC
not listed: [8] | [20]
inactive: all other assays above

O=C1CCCCCN1
not listed: [5] | [17] | [20]
inactive: all other assays above

CCC1(c2ccccc2)C(=O)NCNC1=O
not listed: [9] | [10] | [11] | [17] | [19]
inactive: all other assays above

CCCCCNCCCCC
not listed: [13]
inactive: all other assays above

O=C(O)c1cccc([N+](=O)[O-])c1
not listed: [13]
inactive: all other assays above

CCCCCCCCCCO
not listed: [6]
inactive: all other assays above

NC(=O)c1cnccn1
not listed: [9] | [10] | [11] | [14] | [16] | [19]
inactive: all other assays above

CC(CCC(=O)O)(c1ccc(O)cc1)c1ccc(O)cc1
not listed: [17]
inactive: all other assays above

CC1=CC(C)(C)Nc2ccccc21
inactive: all assays above

c1ccncc1
not listed: [16]
inactive: all other assays above

CCCCCCC(C)O (stereo not given)
not listed: [15]
inactive: all other assays above

CCC(=O)/C=C/C1C(C)=CCCC1(C)C (stereo not given)
not listed: [10] | [13] | [17]
inactive: all other assays above

CN1C(C(=O)Nc2ccccn2)=C(O)c2ccccc2S1(=O)=O
not listed: [9] | [10] | [11] | [16] | [17] | [19]
inactive: all other assays above

CC(=O)O[C@]1(C(C)=O)CC[C@H]2[C@@H]3C=C(Cl)C4=CC(=O)CC[C@]4(C)[C@H]3CC[C@@]21C
68.5 µM (active) and inactive: [2]
not listed: [9] | [10] | [11] | [12] | [13] | [19]
inactive: all other assays above

O=C1C(c2[nH]c3ccccc3c2O)=Nc2ccccc21
inactive: all assays above

NNc1ccc(C(=O)O)cc1
active: [2] 22 µM and 30.9 µM
not listed: [11] | [17]
inactive: all other assays above

O=[N+]([O-])c1cccc(Cl)c1
inactive: all assays above

NCCNc1cccc2ccccc12
active: [9] 0.0029 µM | [10] 389 nM and 1.2 nM and 19 nM
54.4 µM (active) and inactive: [1]
not listed: [14] | [17]
inactive: all other assays above

CC(=O)OC/C=C(\C)CCC=C(C)C
inactive: all assays above

CC12CCC(CC1)C(C)(C)O2
not listed: [9] | [10] | [11] | [17] | [19]
inactive: all other assays above

CC(C)OC(=O)COc1ccc(Cl)cc1Cl
not listed: [12] | [17]
inactive: all other assays above

CS(=O)(=O)OCCCCOS(C)(=O)=O
not listed: [9] | [10] | [11] | [19]
inactive: all other assays above

Oc1c(Cl)cc(Cl)c(Cl)c1Cc1c(O)c(Cl)cc(Cl)c1Cl
inactive and 48.6 µM (active): [14]
36.3 µM (active) and inactive: [6]
inactive: [3] | [20] | [4] | [5] | [15] | [18]
active: [1] 21.6 µM and 30.6 µM and 26.6 µM | [2] 24.3 µM | [16] 18.2 µM and 32.4 µM | [7] 18.2 µM

CC(C)Cc1ccc(C(C)C(=O)O)cc1 (stereo not given)
not listed: [9] | [10] | [11] | [12] | [14] | [19]
inactive: all other assays above

NC(=O)OCC(COC(N)=O)c1ccccc1
not listed: [7]
inactive: all other assays above

CC1(C)[C@@H](O[C@H]2O[C@H](C(=O)O)[C@@H](O)[C@H](O)[C@H]2O[C@@H]2O[C@H](C(=O)O)[C@@H](O)[C@H](O)[C@H]2O)CC[C@]2(C)[C@H]3C(=O)C=C4[C@@H]5C[C@@](C)(C(=O)O)CC[C@]5(C)CC[C@@]4(C)[C@]3(C)CC[C@@H]12
not listed: [9] | [10] | [11] | [15] | [17] | [19]
inactive: all other assays above

CCCCC1(COC(=O)CCC(=O)O)C(=O)N(c2ccccc2)N(c2ccccc2)C1=O
not listed: [16]
inactive: all other assays above
